Source: PubChem BioAssay (NCATS)
Inconclusive results are not listed. Values without a mark were called inactive. The source made the active and inactive calls. The call rests on the fitted dose curve; in most records, active means well fitted cell-killing curve with a large enough effect; inconclusive means small, poorly fitted or top-dose-only effect; inactive means no such curve, though single readings can be large or run the other way.

Test: qHTS of pediatric cancer cell lines to identify multiple opportunities for drug repurposing: Primary screen for Rh30 cells (AID 1347107); further: on the % scale 0 is the no-effect control and ±100 the full control effect; nearly all actives have a fitted effect of over 75% in size
Conditions: Rh30 rhabdomyosarcoma viability, CellTiter-Glo luminescence, 48 h; series mostly up to 46 µM; activity change, negative = cytotoxic: at the top concentration
In short: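 Viability after 48 h compound treatment at 37C, 500-1,000 cells/well, read as ATP luminescence with CellTiter-Glo. Primary screens used 11-point (MIPE, 0.78 nM-46 µM) or 8-point (NPC, 0.59 nM-46 µM) final concentrations; follow-up screens used 11-point dilutions.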

Question: For `NC(Cc1ccc(Cl)cc1)C(=O)O` (stereo not drawn), which activity change, negative = cytotoxic is on record?
Answer: 30.5% [at 0.597 µM]

Question: Which “activity change, negative = cytotoxic” value does the source give for `CCCCCN(CCCCC)C(=O)C(CCC(=O)O)NC(=O)c1ccc(Cl)c(Cl)c1` (stereo not drawn) here?
Answer: 1.23%

Question: With `CCO/C([O-])=N/c1c[n+](N2CCOCC2)no1` as the molecule, how does the “activity change, negative = cytotoxic” value read?
Answer: 12.9%

Question: For `CCN(CC)CCOCCOC(=O)C1(c2ccccc2)CCCC1`, which “activity change, negative = cytotoxic” value is on record?
Answer: 13.5%

Question: Which “activity change, negative = cytotoxic” value does the source give for `CSc1ccc(C(=O)c2[nH]c(=O)[nH]c2C)cc1` here?
Answer: 17.9%

Question: With `CCn1cc(C(=O)O)c(=O)c2cc3c(cc21)OCO3` as the molecule, how does the “activity change, negative = cytotoxic” value read?
Answer: 4.63% [at 16.1 µM]

Question: Which “activity change, negative = cytotoxic” value does the source give for `CC(=O)[C@@]1(O)CC[C@H]2[C@@H]3CCC4=CC(=O)CC[C@]4(C)[C@H]3CC[C@@]21C` here?
Answer: 0.865%

Question: Which “activity change, negative = cytotoxic” value does the source give for `CN(C)CCN(Cc1cccs1)c1ccccn1` here?
Answer: 26.5%

Question: Which “activity change, negative = cytotoxic” value does the source give for `CC(C)(C)NCC(O)c1cc(O)cc(O)c1` (stereo not drawn) here?
Answer: 14.8%

Question: Which “activity change, negative = cytotoxic” value does the source give for `CN(C)C(=O)Oc1cccc([N+](C)(C)C)c1` here?
Answer: 29.5%

Question: Which “activity change, negative = cytotoxic” value does the source give for `COc1ccc(CN(CCN(C)C)c2ccccn2)cc1` here?
Answer: 20.8%

Question: Which “activity change, negative = cytotoxic” value does the source give for `O=c1[nH]c(=O)n([C@H]2C[C@H](O)[C@@H](CO)O2)cc1Br` here?
Answer: 6.12%

Question: Which “activity change, negative = cytotoxic” value does the source give for `C[C@]12C=CC(=O)C=C1CC[C@H]1[C@@H]3C[C@@H](O)[C@](O)(C(=O)CO)[C@@]3(C)C[C@H](O)[C@@]12F` here?
Answer: 28.1%

Question: For `CNCCCN1c2ccccc2CCc2ccccc21`, which “activity change, negative = cytotoxic” value is on record?
Answer: 24.9%

Question: With `CCCNC(C)C(=O)Nc1ccccc1C` (stereo not drawn) as the molecule, how does the “activity change, negative = cytotoxic” value read?
Answer: 26.7%

Question: With `CC(N=C(NC#N)Nc1ccncc1)C(C)(C)C` (stereo not drawn) as the molecule, how does the “activity change, negative = cytotoxic” value read?
Answer: 6.65%

Question: Which “activity change, negative = cytotoxic” value does the source give for `CC(=O)[C@]1(O)Cc2c(O)c3c(c(O)c2[C@@H](O[C@H]2C[C@H](N)[C@H](O)[C@H](C)O2)C1)C(=O)c1ccccc1C3=O` here?
Answer: -11.2%

Question: For `NC/C=C/C(=O)O`, which “activity change, negative = cytotoxic” value is on record?
Answer: 22.4%

Question: Which “activity change, negative = cytotoxic” value does the source give for `Nc1c2c(nc3ccccc13)CCCC2O` (stereo not drawn) here?
Answer: 16.8%

Question: With `OCCN1CCN(CCCN2c3ccccc3C=Cc3ccccc32)CC1` as the molecule, how does the “activity change, negative = cytotoxic” value read?
Answer: 15%

Question: Which “activity change, negative = cytotoxic” value does the source give for `Cc1cccc(C)c1NC(=O)C(C)N` (stereo not drawn) here?
Answer: 19.7%

Question: With `CCNC(=O)N1CCN(CCCC(c2ccc(F)cc2)c2ccc(F)cc2)CC1` as the molecule, how does the “activity change, negative = cytotoxic” value read?
Answer: 10.6%

Question: With `C[C@]12CCC(=O)C=C1CC[C@@H]1[C@@H]2C(=O)C[C@@]2(C)[C@H]1CC[C@]2(O)C(=O)CO` as the molecule, how does the “activity change, negative = cytotoxic” value read?
Answer: 26.2%

Question: With `COc1cc(Cc2cnc(N)nc2N)cc(OC)c1OC` as the molecule, how does the “activity change, negative = cytotoxic” value read?
Answer: 4.65%

Question: Which “activity change, negative = cytotoxic” value does the source give for `CN(C)C/C=C(/c1ccc(Br)cc1)c1cccnc1` here?
Answer: 26.4%

Question: Which “activity change, negative = cytotoxic” value does the source give for `O=C1CC2(CCCC2)CC(=O)N1CCCCN1CCN(c2ncccn2)CC1` here?
Answer: 12.8%

Question: With `Cc1nnc(SCC2=C(C(=O)O)N3C(=O)[C@@H](NC(=O)Cn4cnnn4)[C@H]3SC2)s1` as the molecule, how does the “activity change, negative = cytotoxic” value read?
Answer: 24.5%

Question: Which “activity change, negative = cytotoxic” value does the source give for `CN/C(=C\[N+](=O)[O-])NCCSCc1ccc(CN(C)C)o1` here?
Answer: -8.8%

Question: For `CC1=NS(=O)(=O)c2cc(Cl)ccc2N1`, which “activity change, negative = cytotoxic” value is on record?
Answer: 17.1%

Question: For `O=C(O)CCCCCCCC(=O)O`, which “activity change, negative = cytotoxic” value is on record?
Answer: 15.9%

Question: For `CCN(CC)CC(=O)Nc1c(C)cccc1C`, which “activity change, negative = cytotoxic” value is on record?
Answer: 14.3%

Question: For `NC1=NCC2c3ccccc3Cc3ccccc3N12` (stereo not drawn), which “activity change, negative = cytotoxic” value is on record?
Answer: 34.5%

Question: For `Cc1scc2c1N(C(=O)CN1CCN(C)CC1)c1ccccc1NC2=O`, which “activity change, negative = cytotoxic” value is on record?
Answer: 10.4%

Question: For `CCCOc1ccccc1-c1nc2n[nH]nc2c(=O)[nH]1`, which “activity change, negative = cytotoxic” value is on record?
Answer: 17.4%

Question: With `CN(C)CCOC(=O)COc1ccc(Cl)cc1` as the molecule, how does the “activity change, negative = cytotoxic” value read?
Answer: 33.9%

Test: qHTS of pediatric cancer cell lines to identify multiple opportunities for drug repurposing: Primary screen for Rh41 cells (AID 1347108); further: nearly all actives have a fitted effect of over 70% in size; further: potency means the concentration at half of the fitted maximal effect;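 on activity change, negative = cytotoxic: luminescence drop marks cytotoxic hits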
Conditions: Rh41 rhabdomyosarcoma viability, CellTiter-Glo luminescence, 48 h; series mostly up to 46 µM; activity change, negative = cytotoxic: at the top concentration
In short: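 500-1,000 cells/well; 5 h pre-incubation 37 °C/5% CO2; compound pinned; 48 h; CellTiter-Glo, 15 min RT; luminescence. MIPE 11-pt from 0.78 nM, NPC 8-pt from 0.59 nM final. Bortezomib 2.3 µM final as positive control.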

Question: For `NC(Cc1ccc(Cl)cc1)C(=O)O` (stereo not drawn), which activity change, negative = cytotoxic is on record?
Answer: 28% [at 0.597 µM]

Question: Which “activity change, negative = cytotoxic” value does the source give for `CCCCCN(CCCCC)C(=O)C(CCC(=O)O)NC(=O)c1ccc(Cl)c(Cl)c1` (stereo not drawn) here?
Answer: 11.6%

Question: For `CCO/C([O-])=N/c1c[n+](N2CCOCC2)no1`, which “activity change, negative = cytotoxic” value is on record?
Answer: 15.4%

Question: With `CCN(CC)CCOCCOC(=O)C1(c2ccccc2)CCCC1` as the molecule, how does the “activity change, negative = cytotoxic” value read?
Answer: 13.7%

Question: For `CSc1ccc(C(=O)c2[nH]c(=O)[nH]c2C)cc1`, which “activity change, negative = cytotoxic” value is on record?
Answer: 15.8%

Question: For `CCn1cc(C(=O)O)c(=O)c2cc3c(cc21)OCO3`, which “activity change, negative = cytotoxic” value is on record?
Answer: 8.32% [at 16.1 µM]

Question: Which “activity change, negative = cytotoxic” value does the source give for `CC(=O)[C@@]1(O)CC[C@H]2[C@@H]3CCC4=CC(=O)CC[C@]4(C)[C@H]3CC[C@@]21C` here?
Answer: -1.21%

Question: Which “activity change, negative = cytotoxic” value does the source give for `CN(C)CCN(Cc1cccs1)c1ccccn1` here?
Answer: 27.2%

Question: For `CC(C)(C)NCC(O)c1cc(O)cc(O)c1` (stereo not drawn), which “activity change, negative = cytotoxic” value is on record?
Answer: 8.06%

Question: With `CN(C)C(=O)Oc1cccc([N+](C)(C)C)c1` as the molecule, how does the “activity change, negative = cytotoxic” value read?
Answer: 32.2%

Question: With `COc1ccc(CN(CCN(C)C)c2ccccn2)cc1` as the molecule, how does the “activity change, negative = cytotoxic” value read?
Answer: -3.58%

Question: Which “activity change, negative = cytotoxic” value does the source give for `O=c1[nH]c(=O)n([C@H]2C[C@H](O)[C@@H](CO)O2)cc1Br` here?
Answer: 1.72%

Question: With `C[C@]12C=CC(=O)C=C1CC[C@H]1[C@@H]3C[C@@H](O)[C@](O)(C(=O)CO)[C@@]3(C)C[C@H](O)[C@@]12F` as the molecule, how does the “activity change, negative = cytotoxic” value read?
Answer: 23.8%

Question: With `CNCCCN1c2ccccc2CCc2ccccc21` as the molecule, how does the “activity change, negative = cytotoxic” value read?
Answer: 17.8%

Question: Which “activity change, negative = cytotoxic” value does the source give for `CCCNC(C)C(=O)Nc1ccccc1C` (stereo not drawn) here?
Answer: 29.8%

Question: For `CC(N=C(NC#N)Nc1ccncc1)C(C)(C)C` (stereo not drawn), which “activity change, negative = cytotoxic” value is on record?
Answer: 3.45%

Question: Which Potency does the source give for `CC(=O)[C@]1(O)Cc2c(O)c3c(c(O)c2[C@@H](O[C@H]2C[C@H](N)[C@H](O)[C@H](C)O2)C1)C(=O)c1ccccc1C3=O` here?
Answer: 841 nM (active)

Question: Which “activity change, negative = cytotoxic” value does the source give for `NC/C=C/C(=O)O` here?
Answer: 16.7%

Question: Which “activity change, negative = cytotoxic” value does the source give for `Nc1c2c(nc3ccccc13)CCCC2O` (stereo not drawn) here?
Answer: 19.4%

Question: For `OCCN1CCN(CCCN2c3ccccc3C=Cc3ccccc32)CC1`, which “activity change, negative = cytotoxic” value is on record?
Answer: 11.9%

Question: With `Cc1cccc(C)c1NC(=O)C(C)N` (stereo not drawn) as the molecule, how does the “activity change, negative = cytotoxic” value read?
Answer: 14%

Question: Which “activity change, negative = cytotoxic” value does the source give for `C[C@]12CCC(=O)C=C1CC[C@@H]1[C@@H]2C(=O)C[C@@]2(C)[C@H]1CC[C@]2(O)C(=O)CO` here?
Answer: 32.5%

Question: For `COc1cc(Cc2cnc(N)nc2N)cc(OC)c1OC`, which “activity change, negative = cytotoxic” value is on record?
Answer: 11.2%

Question: For `CN(C)C/C=C(/c1ccc(Br)cc1)c1cccnc1`, which “activity change, negative = cytotoxic” value is on record?
Answer: 22.7%

Question: Which “activity change, negative = cytotoxic” value does the source give for `O=C1CC2(CCCC2)CC(=O)N1CCCCN1CCN(c2ncccn2)CC1` here?
Answer: 16.9%

Question: Which “activity change, negative = cytotoxic” value does the source give for `Cc1nnc(SCC2=C(C(=O)O)N3C(=O)[C@@H](NC(=O)Cn4cnnn4)[C@H]3SC2)s1` here?
Answer: 28.1%

Question: For `CC1=NS(=O)(=O)c2cc(Cl)ccc2N1`, which “activity change, negative = cytotoxic” value is on record?
Answer: 22.5%

Question: Which “activity change, negative = cytotoxic” value does the source give for `O=C(O)CCCCCCCC(=O)O` here?
Answer: 24.8%

Question: For `CCN(CC)CC(=O)Nc1c(C)cccc1C`, which “activity change, negative = cytotoxic” value is on record?
Answer: 13.7%

Question: Which “activity change, negative = cytotoxic” value does the source give for `NC1=NCC2c3ccccc3Cc3ccccc3N12` (stereo not drawn) here?
Answer: 16.2%

Question: Which “activity change, negative = cytotoxic” value does the source give for `Cc1scc2c1N(C(=O)CN1CCN(C)CC1)c1ccccc1NC2=O` here?
Answer: 10%

Question: For `CCCOc1ccccc1-c1nc2n[nH]nc2c(=O)[nH]1`, which “activity change, negative = cytotoxic” value is on record?
Answer: 15.3%

Question: Which “activity change, negative = cytotoxic” value does the source give for `CN(C)CCOC(=O)COc1ccc(Cl)cc1` here?
Answer: 26.4%
